Assay results as given in article PMC9911399, “Two distinct binding modes provide the RNA-binding protein RbFox with extraordinary sequence specificity”.
Residue numbers refer to the chain shown, from its start. Whole data set: some 16,000 sequences, median “ka relative to ugcaugu” near 0.0091, cut for the highest 2% near 0.032. The entries come from a sample that favours the highest values as a whole.

T1: RBFOX1 RRM (Homo sapiens, UniProt Q9NWB1 109-208)
T1 sequence: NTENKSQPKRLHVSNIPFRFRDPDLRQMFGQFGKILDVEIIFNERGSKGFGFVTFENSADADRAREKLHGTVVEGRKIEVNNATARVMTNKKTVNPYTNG

B1: GCGUCGU (DNA:RNA)
RNA: GGGAGACCGGAAUUCAGAUUGUCCGCGUCGUUUAAAUCCCGUCGUAGCCACCA
DNA 1: CAATCTGAATTCCGGTCTCCC
DNA 2: TGGTGGCTACGACGGGATT
B2: AUGCCGG (DNA:RNA)
RNA: B1 RNA with G25A, C26U, U28C, U31G
DNA 1: CAATCTGAATTCCGGTCTCCC
DNA 2: TGGTGGCTACGACGGGATT
B3: AGCGCGG (DNA:RNA)
RNA: B1 RNA with G25A, C26G, G27C, U28G, U31G
DNA 1: CAATCTGAATTCCGGTCTCCC
DNA 2: TGGTGGCTACGACGGGATT
B4: AGAACUA (DNA:RNA)
RNA: B1 RNA with G25A, C26G, G27A, U28A, G30U, U31A
DNA 1: CAATCTGAATTCCGGTCTCCC
DNA 2: TGGTGGCTACGACGGGATT
B5: CGAUCGA (DNA:RNA)
RNA: B1 RNA with G25C, C26G, G27A, U31A
DNA 1: CAATCTGAATTCCGGTCTCCC
DNA 2: TGGTGGCTACGACGGGATT
B6: UGAUCCG (DNA:RNA)
RNA: B1 RNA with G25U, C26G, G27A, G30C, U31G
DNA 1: CAATCTGAATTCCGGTCTCCC
DNA 2: TGGTGGCTACGACGGGATT
B7: UGCCUCG (DNA:RNA)
RNA: GGGAGACCGGAAUUCAGAUUGUCCUGCCUCGUUAAAUCCCGUCGUAGCCACCA
DNA 1: CAATCTGAATTCCGGTCTCCC
DNA 2: TGGTGGCTACGACGGGATT
B8: UGCCUGC (DNA:RNA)
RNA: B7 RNA with C30G, G31C
DNA 1: CAATCTGAATTCCGGTCTCCC
DNA 2: TGGTGGCTACGACGGGATT
B9: UGGUUGU (DNA:RNA)
RNA: B1 RNA with G25U, C26G, C29U
DNA 1: CAATCTGAATTCCGGTCTCCC
DNA 2: TGGTGGCTACGACGGGATT
B10: UGAUUAA (DNA:RNA)
RNA: B7 RNA with C27A, C28U, C30A, G31A
DNA 1: CAATCTGAATTCCGGTCTCCC
DNA 2: TGGTGGCTACGACGGGATT
B11: UGCCUGA (DNA:RNA)
RNA: B7 RNA with C30G, G31A
DNA 1: CAATCTGAATTCCGGTCTCCC
DNA 2: TGGTGGCTACGACGGGATT
B12: UGCCCGC (DNA:RNA)
RNA: B7 RNA with U29C, C30G, G31C
DNA 1: CAATCTGAATTCCGGTCTCCC
DNA 2: TGGTGGCTACGACGGGATT
B13: UGAUCGA (DNA:RNA)
RNA: B1 RNA with G25U, C26G, G27A, U31A
DNA 1: CAATCTGAATTCCGGTCTCCC
DNA 2: TGGTGGCTACGACGGGATT
B14: UGUUUGG (DNA:RNA)
RNA: B7 RNA with C27U, C28U, C30G
DNA 1: CAATCTGAATTCCGGTCTCCC
DNA 2: TGGTGGCTACGACGGGATT
B15: UGGUUUG (DNA:RNA)
RNA: B7 RNA with C27G, C28U, C30U
DNA 1: CAATCTGAATTCCGGTCTCCC
DNA 2: TGGTGGCTACGACGGGATT
B16: UGAUUGA (DNA:RNA)
RNA: B7 RNA with C27A, C28U, C30G, G31A
DNA 1: CAATCTGAATTCCGGTCTCCC
DNA 2: TGGTGGCTACGACGGGATT
B17: UGUCCGA (DNA:RNA)
RNA: B7 RNA with C27U, U29C, C30G, G31A
DNA 1: CAATCTGAATTCCGGTCTCCC
DNA 2: TGGTGGCTACGACGGGATT
B18: CCAGGCU (DNA:RNA)
RNA: B1 RNA with G25C, G27A, U28G, C29G, G30C
DNA 1: CAATCTGAATTCCGGTCTCCC
DNA 2: TGGTGGCTACGACGGGATT
B19: UAGUUGG (DNA:RNA)
RNA: B1 RNA with G25U, C26A, C29U, U31G
DNA 1: CAATCTGAATTCCGGTCTCCC
DNA 2: TGGTGGCTACGACGGGATT
B20: CCAAUAG (DNA:RNA)
RNA: B7 RNA with U25C, G26C, C27A, C28A, C30A
DNA 1: CAATCTGAATTCCGGTCTCCC
DNA 2: TGGTGGCTACGACGGGATT

What follows are binders tested against T1, RBFOX1 RRM (assay: EMSA; HiTS-Eq, 1 nM pool, 10 min; buffer printed only for the single-RNA assays: 10 mM Tris pH 7.5, 150 mM NaCl, 3.4 mM EDTA, 0.001% NP-40, 30 C). Conditions: tags: His6 N-terminal (pET28a); label: 5' 32P.
Outline: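 A pool of RNA with 7 randomized nucleotides, 5′-radiolabelled and with DNA-annealed flanks, was equilibrated at 1 nM for 10 min in 50 µL with purified RbFox RRM, wild type or mutant, across increasing protein concentrations. Free RNA was separated by 8% native PAGE, excised, reverse-transcribed, barcoded by PCR and sequenced. Relative association constants were obtained from read-count changes of each RNA species versus the control reaction and normalised to the cognate motif.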

| Binder | binding signal |
| --- | --- |
| B1 | 0.0171 KA relative to UGCAUGU |
| B2 | 0.0153 KA relative to UGCAUGU |
| B3 | 0.0172 KA relative to UGCAUGU |
| B4 | 0.00165 KA relative to UGCAUGU |
| B5 | 0.0185 KA relative to UGCAUGU |
| B6 | 0.0149 KA relative to UGCAUGU |
| B7 | 0.0235 KA relative to UGCAUGU |
| B8 | 0.0698 KA relative to UGCAUGU |
| B9 | 0.0314 KA relative to UGCAUGU |
| B10 | 0.00933 KA relative to UGCAUGU |
| B11 | 0.0398 KA relative to UGCAUGU |
| B12 | 0.0206 KA relative to UGCAUGU |
| B13 | 0.0347 KA relative to UGCAUGU |
| B14 | 0.0271 KA relative to UGCAUGU |
| B15 | 0.0372 KA relative to UGCAUGU |
| B16 | 0.028 KA relative to UGCAUGU |
| B17 | 0.0182 KA relative to UGCAUGU |
| B18 | 0.00926 KA relative to UGCAUGU |
| B19 | 0.0164 KA relative to UGCAUGU |
| B20 | 0.00034 KA relative to UGCAUGU |
